# Source: PubChem BioAssay (NCI)
# Compounds without any hit were thinned out: in the full panel of roughly 79,000, 15% have a hit. Values without a mark were called inactive. Calls of active or inactive are those of the source. Cut-off read from the data, not from the text of the source: active = growth inhibition above about 70%; inactive = the rest.
# How the values were obtained:
# [1] = NCI Yeast Anticancer Drug Screen. Data for the rad52 strain (AID 147);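 note: 0% = growth of vehicle-treated control cultures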; conditions: S. cerevisiae rad52 mutant growth inhibition, stronger effect = higher value
# Summary of the method: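 Read-out: growth inhibition versus vehicle-treated controls. Cells were a DNA repair-deficient yeast strain treated with compounds.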
# [2] = NCI Yeast Anticancer Drug Screen. Data for the wt1 strain (AID 149);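 note: 0% = growth of vehicle-treated wt1 cultures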; conditions: S. cerevisiae wt1 strain (SPY 50644) growth inhibition, stronger effect = higher value
# Summary of the method: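 Readout: yeast growth inhibition, normalised to vehicle controls, in the wt1 strain exposed to test compounds.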
# [3] = NCI Yeast Anticancer Drug Screen. Data for the rad50EPP+ strain (AID 151);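 note: 0% = growth of vehicle-treated control cultures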; conditions: S. cerevisiae rad50 mutant strain, stronger effect = higher value
# Summary of the method: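 Growth inhibition read against vehicle controls in rad50EPP+ yeast, a strain altered in DNA damage repair, after compound exposure.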
# [4] = NCI Yeast Anticancer Drug Screen. Data for the rad50 strain (AID 155);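 note: 0% = growth of vehicle-only cultures of the same strain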; conditions: S. cerevisiae rad50 strain growth inhibition, stronger effect = higher value
# Summary of the method: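 Compounds were tested on a yeast strain with an engineered DNA damage repair alteration; the reported value is growth inhibition normalised to vehicle treatment.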
# [5] = NCI Yeast Anticancer Drug Screen. Data for the mec2-1 strain (AID 157); conditions: S. cerevisiae mec2-1 strain, stronger effect = higher value
# Summary of the method: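 Yeast mec2-1 mutant treated with compound. Readout: growth inhibition vs vehicle controls.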
# [6] = NCI Yeast Anticancer Drug Screen. Data for the rad14 strain (AID 159);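 note: 0% = growth of vehicle-treated control cultures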; conditions: S. cerevisiae rad14 strain growth inhibition, stronger effect = higher value
# Summary of the method: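 Compound-treated yeast with a defined DNA-repair lesion; growth inhibition normalised to vehicle-treated cultures.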
# [7] = NCI Yeast Anticancer Drug Screen. Data for the sgs1 mgt1 strain (AID 161);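 note: 0% = growth of cultures given vehicle only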; conditions: S. cerevisiae sgs1 mgt1 strain, stronger effect = higher value
# Summary of the method: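 Mutant yeast exposed to compound; growth scored against vehicle-only wells.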
# [8] = NCI Yeast Anticancer Drug Screen. Data for the CLN2oe strain (AID 163);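 note: 0% = growth of vehicle-only control cultures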; conditions: S. cerevisiae CLN2oe strain, stronger effect = higher value
# Summary of the method: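 Read-out: yeast growth inhibition, expressed relative to vehicle-only controls. The strain bears an engineered cell-cycle alteration.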
# [9] = NCI Yeast Anticancer Drug Screen. Data for the cln2 rad14 strain (AID 165);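 note: 0% = growth equal to vehicle treated cultures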; conditions: S. cerevisiae cln2 rad14 strain, stronger effect = higher value
# Summary of the method: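 cln2 rad14 yeast strain; compound exposure; growth inhibition read vs vehicle controls.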
# [10] = NCI Yeast Anticancer Drug Screen. Data for the bub3 strain (AID 167); conditions: S. cerevisiae bub3 mutant strain, stronger effect = higher value
# Summary of the method: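 Growth of a checkpoint-deficient yeast mutant is measured after compound exposure. Values represent inhibition relative to vehicle.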
# [11] = NCI Yeast Anticancer Drug Screen. Data for the wt2 strain (AID 169);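 note: 0% = growth of vehicle-treated yeast cultures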; conditions: S. cerevisiae wt2 strain growth inhibition, stronger effect = higher value
# Summary of the method: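 Read-out: growth inhibition versus vehicle-treated control cultures after compound exposure of the yeast strain.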
# [12] = NCI Yeast Anticancer Drug Screen. Data for the mlh1 strain (AID 171);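 note: 0% = growth of vehicle-treated control cultures of the same strain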; conditions: S. cerevisiae mlh1 strain growth inhibition, stronger effect = higher value
# Summary of the method: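 Read-out: growth inhibition versus vehicle controls. Strain: engineered yeast with a defined DNA repair or cell cycle defect, compound-treated.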
# [13] = NCI Yeast Anticancer Drug Screen. Data for the sgs1 strain (AID 173);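 note: 0% = growth of vehicle-only control cultures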; conditions: S. cerevisiae sgs1 mutant, stronger effect = higher value
# Summary of the method: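 Read-out: yeast growth inhibition relative to vehicle controls, following compound exposure of a strain with a defined DNA repair/cell cycle alteration.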
# [14] = NCI Yeast Anticancer Drug Screen. Data for the rad18 strain (AID 177); conditions: S. cerevisiae rad18 mutant growth inhibition, stronger effect = higher value
# Summary of the method: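 Readout: growth inhibition vs vehicle controls. Cells: genetically altered yeast strain, DNA repair defect.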
# [15] = NCI Yeast Anticancer Drug Screen. Data for the mlh1 rad18 strain (AID 175); conditions: S. cerevisiae mlh1 rad18 strain growth inhibition, stronger effect = higher value
# Summary of the method: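 Yeast w/ defined DNA-repair lesions; compound exposure; growth vs vehicle controls → % inhibition.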
# [16] = at 5.0 µM (retest, dose inferred, filed as 0.5)
# [17] = at 50.0 µM (retest, dose inferred, filed as 5.0)
structure (smiles),measurement,setting,value
CN[C@@H]1C[C@H]2O[C@@](C)([C@@H]1OC)n1c3ccccc3c3c4c(c5c6ccccc6n2c5c31)C(=O)N[C@@H]4O,growth inhibition,[1]; at 1.2 µM,11%
same,growth inhibition,[1]; at 3.7 µM,35%
same,growth inhibition,[1]; at 11.0 µM,22%
same,growth inhibition,[1]; at 33.0 µM,24%
same,growth inhibition,[1]; at 100.0 µM,38%
same,growth inhibition,[2]; at 1.2 µM,-24%
same,growth inhibition,[2]; at 3.7 µM,16%
same,growth inhibition,[2]; at 11.0 µM,15%
same,growth inhibition,[2]; at 33.0 µM,7%
same,growth inhibition,[2]; at 100.0 µM,8%
same,growth inhibition,[3]; at 1.2 µM,-23%
same,growth inhibition,[3]; at 3.7 µM,-18%
same,growth inhibition,[3]; at 11.0 µM,-9%
same,growth inhibition,[3]; at 33.0 µM,-11%
same,growth inhibition,[3]; at 100.0 µM,21%
same,growth inhibition,[4]; at 1.2 µM,-34%
same,growth inhibition,[4]; at 3.7 µM,-41%
same,growth inhibition,[4]; [16],-17%
same,growth inhibition,[4]; at 11.0 µM,-23%
same,growth inhibition,[4]; at 33.0 µM,-33%
same,growth inhibition,[4]; [17],6%
same,growth inhibition,[4]; at 50.0 µM,50.4%
same,growth inhibition,[4]; at 100.0 µM,2%
same,growth inhibition,[5]; at 1.2 µM,-53%
same,growth inhibition,[5]; at 3.7 µM,-44%
same,growth inhibition,[5]; [16],-9%
same,growth inhibition,[5]; at 11.0 µM,-36%
same,growth inhibition,[5]; at 33.0 µM,-9%
same,growth inhibition,[5]; [17],30%
same,growth inhibition,[5]; at 50.0 µM,35%
same,growth inhibition,[5]; at 100.0 µM,19%
same,growth inhibition,[6]; at 1.2 µM,-31%
same,growth inhibition,[6]; at 3.7 µM,-34%
same,growth inhibition,[6]; at 11.0 µM,-31%
same,growth inhibition,[6]; at 33.0 µM,-9%
same,growth inhibition,[6]; at 100.0 µM,67%
same,growth inhibition,[7]; [16],-1%
same,growth inhibition,[7]; [17],24%
same,growth inhibition,[7]; at 50.0 µM,16.4%
same,growth inhibition,[8]; at 1.2 µM,-8%
same,growth inhibition,[8]; at 3.7 µM,-8%
same,growth inhibition,[8]; at 11.0 µM,5%
same,growth inhibition,[8]; at 33.0 µM,12%
same,growth inhibition,[8]; at 100.0 µM,20%
same,growth inhibition,[9]; [16],13%
same,growth inhibition,[9]; [17],38%
same,growth inhibition,[9]; at 50.0 µM,22.4%
same,growth inhibition,[10]; at 1.2 µM,-11%
same,growth inhibition,[10]; at 3.7 µM,-10%
same,growth inhibition,[10]; [16],30%
same,growth inhibition,[10]; at 11.0 µM,13%
same,growth inhibition,[10]; at 33.0 µM,32%
same,growth inhibition,[10]; [17],83% (active)
same,growth inhibition,[10]; at 50.0 µM,74.5% (active)
same,growth inhibition,[10]; at 100.0 µM,74% (active)
same,growth inhibition,[11]; at 1.2 µM,-36%
same,growth inhibition,[11]; at 3.7 µM,-16%
same,growth inhibition,[11]; at 11.0 µM,15%
same,growth inhibition,[11]; at 33.0 µM,-21%
same,growth inhibition,[11]; at 100.0 µM,21%
same,growth inhibition,[12]; at 1.2 µM,-20%
same,growth inhibition,[12]; at 3.7 µM,-12%
same,growth inhibition,[12]; at 11.0 µM,-16%
same,growth inhibition,[12]; at 33.0 µM,0%
same,growth inhibition,[12]; at 100.0 µM,-7%
same,growth inhibition,[13]; at 1.2 µM,-1%
same,growth inhibition,[13]; at 3.7 µM,-5%
same,growth inhibition,[13]; at 11.0 µM,1%
same,growth inhibition,[13]; at 33.0 µM,8%
same,growth inhibition,[13]; at 100.0 µM,43%
same,growth inhibition,[14]; at 1.2 µM,-8%
same,growth inhibition,[14]; at 3.7 µM,-7%
same,growth inhibition,[14]; at 11.0 µM,-3%
same,growth inhibition,[14]; at 33.0 µM,10%
same,growth inhibition,[14]; at 100.0 µM,25%
OCCN(CCO)c1ccc2c(c1)Cc1ccccc1-2,growth inhibition,[1]; at 1.2 µM,-9%
same,growth inhibition,[1]; at 3.7 µM,-15%
same,growth inhibition,[1]; at 11.0 µM,3%
same,growth inhibition,[1]; at 33.0 µM,20%
same,growth inhibition,[1]; at 100.0 µM,43%
same,growth inhibition,[2]; at 1.2 µM,0%
same,growth inhibition,[2]; at 3.7 µM,5%
same,growth inhibition,[2]; at 11.0 µM,6%
same,growth inhibition,[2]; at 33.0 µM,6%
same,growth inhibition,[2]; at 100.0 µM,17%
same,growth inhibition,[3]; at 1.2 µM,-6%
same,growth inhibition,[3]; at 3.7 µM,-3%
same,growth inhibition,[3]; at 11.0 µM,17%
same,growth inhibition,[3]; at 33.0 µM,43%
same,growth inhibition,[3]; at 100.0 µM,53%
same,growth inhibition,[4]; at 1.2 µM,-12%
same,growth inhibition,[4]; at 3.7 µM,-15%
same,growth inhibition,[4]; [16],13%
same,growth inhibition,[4]; at 11.0 µM,-13%
same,growth inhibition,[4]; at 33.0 µM,34%
same,growth inhibition,[4]; [17],48%
same,growth inhibition,[4]; at 50.0 µM,34.1%
same,growth inhibition,[4]; at 100.0 µM,65%
same,growth inhibition,[5]; at 1.2 µM,-3%
same,growth inhibition,[5]; at 3.7 µM,-4%
same,growth inhibition,[5]; [16],1%
same,growth inhibition,[5]; at 11.0 µM,-4%
same,growth inhibition,[5]; at 33.0 µM,-7%
same,growth inhibition,[5]; [17],12%
same,growth inhibition,[5]; at 50.0 µM,-11.8%
same,growth inhibition,[5]; at 100.0 µM,1%
same,growth inhibition,[6]; at 1.2 µM,3%
same,growth inhibition,[6]; at 3.7 µM,-4%
same,growth inhibition,[6]; at 11.0 µM,23%
same,growth inhibition,[6]; at 33.0 µM,15%
same,growth inhibition,[6]; at 100.0 µM,31%
same,growth inhibition,[7]; [16],8%
same,growth inhibition,[7]; [17],71% (active)
same,growth inhibition,[7]; at 50.0 µM,52.2%
same,growth inhibition,[8]; at 1.2 µM,-9%
same,growth inhibition,[8]; at 3.7 µM,-8%
same,growth inhibition,[8]; at 11.0 µM,-16%
same,growth inhibition,[8]; at 33.0 µM,-11%
same,growth inhibition,[8]; at 100.0 µM,-7%
same,growth inhibition,[9]; [16],6%
same,growth inhibition,[9]; [17],6%
same,growth inhibition,[9]; at 50.0 µM,-2.7%
same,growth inhibition,[10]; at 1.2 µM,-9%
same,growth inhibition,[10]; at 3.7 µM,-8%
same,growth inhibition,[10]; [16],2%
same,growth inhibition,[10]; at 11.0 µM,-13%
same,growth inhibition,[10]; at 33.0 µM,-13%
same,growth inhibition,[10]; [17],27%
same,growth inhibition,[10]; at 50.0 µM,10.4%
same,growth inhibition,[10]; at 100.0 µM,1%
same,growth inhibition,[11]; at 1.2 µM,5%
same,growth inhibition,[11]; at 3.7 µM,9%
same,growth inhibition,[11]; at 11.0 µM,14%
same,growth inhibition,[11]; at 33.0 µM,29%
same,growth inhibition,[11]; at 100.0 µM,45%
same,growth inhibition,[12]; at 1.2 µM,-13%
same,growth inhibition,[12]; at 3.7 µM,-7%
same,growth inhibition,[12]; at 11.0 µM,-6%
same,growth inhibition,[12]; at 33.0 µM,-6%
same,growth inhibition,[12]; at 100.0 µM,26%
same,growth inhibition,[15]; [16],23%
same,growth inhibition,[15]; [17],84% (active)
same,growth inhibition,[15]; at 50.0 µM,77.4% (active)
same,growth inhibition,[14]; at 1.2 µM,-8%
same,growth inhibition,[14]; at 3.7 µM,4%
same,growth inhibition,[14]; at 11.0 µM,18%
same,growth inhibition,[14]; at 33.0 µM,82% (active)
same,growth inhibition,[14]; at 100.0 µM,90% (active)
